Where “and” joins values, the source holds several entries; their conditions need not be identical. Equal values may be shown once. Results filed as inconclusive are left out. Some compounds were tested as several samples or in several runs, with calls that do not always agree. Calls of active or inactive are those of the source. Unless noted, the call rests on the fitted dose curve; in most records, active means well fitted curve in the direction sought with a large enough effect in the repeat runs; inconclusive means weak or mixed curves; inactive means no such curve, though single readings can be large; an effect the other way counts as inactive or inconclusive. Positions of bridges follow the written chain, without caps; N, C: chain ends. Non-standard residues stand in square brackets, D forms with d. Residues, ends and D or L forms follow the SMILES beside them. *: point of attachment. X1 = CC[C@@H](C)[C@@H](N)C1=N[C@H](C(=O)*)CS1; d(aIle) = CC[C@H](C)[C@@H](N)C(=O)O; dOrn = NCCC[C@@H](N)C(=O)O
Assays:
[1] = qHTS assay to identify aromatase inhibitors - cell viability counter screen (AID 743084);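 further: cells stimulated with testosterone during compound exposure; nearly all actives have a fitted effect of over 55% in size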; further: potency means the concentration at half of the fitted maximal effect
[2] = molecular target: Aryl hydrocarbon receptor (Homo sapiens) (UniProt P35869); assay: qHTS assay to identify small molecule that activate the aryl hydrocarbon receptor (AhR) signaling pathway (AID 743085); further: nearly all actives have a fitted effect of over 15% in size; further: potency means the concentration at half of the fitted maximal effect;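 on activation: HG2L7.5c1 human HepG2 liver cells with stably integrated DRE-driven firefly reporter; series mostly up to about 70 µM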
Aryl hydrocarbon receptor (Homo sapiens), sequence (P35869 whole entry, looked up): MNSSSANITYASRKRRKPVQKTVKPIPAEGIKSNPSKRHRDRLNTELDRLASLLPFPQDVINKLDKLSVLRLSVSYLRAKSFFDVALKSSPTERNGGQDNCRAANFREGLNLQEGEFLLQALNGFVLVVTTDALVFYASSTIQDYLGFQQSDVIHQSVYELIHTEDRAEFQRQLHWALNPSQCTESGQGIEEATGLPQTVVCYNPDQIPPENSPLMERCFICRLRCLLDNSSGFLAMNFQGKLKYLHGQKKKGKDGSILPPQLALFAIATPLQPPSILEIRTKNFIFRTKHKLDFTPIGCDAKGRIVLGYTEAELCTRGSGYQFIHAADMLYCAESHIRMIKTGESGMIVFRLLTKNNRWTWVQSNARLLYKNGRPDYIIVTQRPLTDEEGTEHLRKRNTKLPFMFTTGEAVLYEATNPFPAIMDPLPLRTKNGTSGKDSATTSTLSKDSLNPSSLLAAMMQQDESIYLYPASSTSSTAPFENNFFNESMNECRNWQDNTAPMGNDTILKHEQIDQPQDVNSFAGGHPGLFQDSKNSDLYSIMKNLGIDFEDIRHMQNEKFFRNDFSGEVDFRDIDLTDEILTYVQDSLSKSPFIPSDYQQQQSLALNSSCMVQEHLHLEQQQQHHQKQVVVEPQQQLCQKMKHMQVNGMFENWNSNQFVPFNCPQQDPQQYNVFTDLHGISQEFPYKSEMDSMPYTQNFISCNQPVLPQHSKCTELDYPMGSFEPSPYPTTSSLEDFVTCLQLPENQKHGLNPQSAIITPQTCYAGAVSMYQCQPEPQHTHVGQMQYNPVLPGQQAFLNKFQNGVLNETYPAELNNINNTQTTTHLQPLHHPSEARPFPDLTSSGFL
In short: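 Reporter assay in engineered HepG2 line HG2L7.5c1, whose plasmid carries twenty dioxin responsive elements upstream of firefly luciferase. Treatment lasted 24 h at 37C; ONE-Glo luminescence gauged induction.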

[3] = qHTS assay to identify small molecule that activate the aryl hydrocarbon receptor (AhR) signaling pathway - cell viability counter screen (AID 743086); further: nearly all actives have a fitted effect of over 45% in size; further: potency means the concentration at half of the fitted maximal effect
In short: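 Cytotoxicity counter screen: CellTiter-Fluor signal (30 min, 37 C) in 4000 HepG2 cells/well carrying the DRE-luciferase reporter, following 24 h compound exposure at 37 C.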

[4] = molecular target: Peroxisome proliferator-activated receptor gamma (Homo sapiens) (UniProt P37231); assay: qHTS assay to identify small molecule agonists of the peroxisome proliferator-activated receptor gamma (PPARg) signaling pathway (AID 743094; active means well fitted activation curve with a large enough effect in the signal ratio in the repeat runs, not every such curve was filed as active; the % refers to the signal ratio)
Peroxisome proliferator-activated receptor gamma (Homo sapiens), sequence (P37231 whole entry, looked up): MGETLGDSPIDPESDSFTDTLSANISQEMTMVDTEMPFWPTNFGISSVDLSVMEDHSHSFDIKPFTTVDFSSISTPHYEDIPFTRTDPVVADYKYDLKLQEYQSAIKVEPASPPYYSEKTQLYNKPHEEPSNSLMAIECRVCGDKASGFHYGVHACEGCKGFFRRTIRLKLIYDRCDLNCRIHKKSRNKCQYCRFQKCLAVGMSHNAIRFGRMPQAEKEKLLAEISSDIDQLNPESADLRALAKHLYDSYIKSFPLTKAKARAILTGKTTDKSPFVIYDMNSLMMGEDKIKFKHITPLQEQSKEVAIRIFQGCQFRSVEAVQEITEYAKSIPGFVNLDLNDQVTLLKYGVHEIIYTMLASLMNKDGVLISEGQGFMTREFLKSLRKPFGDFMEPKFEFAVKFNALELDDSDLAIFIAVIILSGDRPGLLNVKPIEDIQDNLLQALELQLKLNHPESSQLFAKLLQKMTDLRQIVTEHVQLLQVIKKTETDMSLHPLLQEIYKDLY
In short: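 HEK293H PPARg-bla cells, 5 h settle at 37C/5% CO2; compound (DMSO) 17 h, 37C; B/G FRET substrate 1 h RT; fluorescence intensity read-out. qHTS format.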

[5] = qHTS assay for small molecule agonists of the antioxidant response element (ARE) signaling pathway - cell viability counter screen (AID 743203; calls by dose curve; further: nearly all actives have a fitted effect of over 55% in size; further: potency means the concentration at half of the fitted maximal effect)
In short: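 Luminescence read-out (CellTiter-Glo, 30 min at room temperature) measured cell viability in the same wells as the ARE beta-lactamase reporter. HepG2 ARE-bla cells were treated with compounds for 16 hrs at 37C/5% CO2.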

[6] = qHTS assay for small molecule activators of the heat shock response signaling pathway - cell viability counter screen (AID 743209); further: nearly all actives have a fitted effect of over 50% in size; further: potency means the concentration at half of the fitted maximal effect
In short: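 HSE-bla HeLa; 1500 cells/well; overnight 37 C, 5% CO2; compound 5 h 37 C; LiveBLAzer B/G substrate 2.5 h RT; CellTiter-Glo 30 min RT; luminescence.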

[7] = qHTS assay to identify small molecule antagonists of the peroxisome proliferator-activated receptor gamma (PPARg) signaling pathway - cell viability counter screen (AID 743194); further: nearly all actives have a fitted effect of over 55% in size; further: potency means the concentration at half of the fitted maximal effect
In short: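 Viability was measured as CellTiter-Glo luminescence in GeneBLAzer PPARg UAS-bla HEK293H cells. These cells had been exposed 17 h at 37 C to compounds together with rosiglitazone at 50 nM final, with the beta-lactamase readout taken in the same wells.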

[8] = qHTS assay for small molecule agonists of the antioxidant response element (ARE) signaling pathway (AID 743202; active means well fitted activation curve with a large enough effect in the signal ratio in the repeat runs, not every such curve was filed as active; the % refers to the signal ratio; further: potency means the concentration at half of the fitted maximal effect)
In short: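 After 16 hours of compound treatment at 37 C, HepG2 cells with a stably integrated ARE-driven beta-lactamase reporter were loaded 2 hours at room temperature with LiveBLAzer B/G FRET substrate and fluorescence intensity measured.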

[9] = molecular target: Peroxisome proliferator-activated receptor gamma (Homo sapiens) (UniProt P37231); assay: qHTS assay to identify small molecule antagonists of the peroxisome proliferator-activated receptor gamma (PPARg) signaling pathway (AID 743191; calls by dose curve; further: nearly all actives have a fitted effect of over 30% in size; further: potency means the concentration at half of the fitted maximal effect)
In short: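 Beta-lactamase reporter under UAS control in HEK293H PPARg-bla cells; compound treatment 17 h at 37C. Read-out: fluorescence intensity after 1 h room-temperature incubation with LiveBLAzer B/G FRET substrate.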

[10] = qHTS assay for small molecule activators of the heat shock response signaling pathway (AID 743210; active means well fitted activation curve with a large enough effect in the signal ratio in the repeat runs, with a control signal flat, not every such curve was filed as active; the % refers to the signal ratio; further: series mostly up to about 63 µM)
In short: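 Compound exposure lasted 5 h at 37 C in HeLa cells carrying a heat-shock-element-driven beta-lactamase reporter. Read-out: fluorescence intensity after 2.5 h room-temperature loading with LiveBLAzer B/G FRET substrate.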

Measured: Potency

C[C@H](NCCc1ccc(O)cc1)[C@H](O)c1ccc(O)cc1
inactive: [1] | [2] | [3] | [4]

O=C(N[C@H](CO)[C@H](O)c1ccc([N+](=O)[O-])cc1)C(Cl)Cl
inactive: [1] | [2] | [3] | [4] | [5] | [6]

CN1CCN(CCCN2c3ccccc3Sc3ccc(C(F)(F)F)cc32)CC1
inactive: [2]
active: [1] 29.8 µM | [7] 29.8 µM | [5] 15 µM | [6] 29.8 µM

CN1C(C(=O)Nc2ccccn2)C(=O)c2sc(Cl)cc2S1(=O)=O (configuration not stated)
inactive: [1] | [2] | [3] | [4]

N#Cc1nc(Cl)c(Cl)c(Cl)c1Cl
active: [1] 7.7 µM | [3] 54.5 µM | [7] 4.36 µM | [5] 6.11 µM | [6] 2.19 µM
inactive: [2]

C=CCN1C(=O)C(CC(C)C)NC1=S (configuration not stated)
inactive: [1] | [2] | [3] | [4]

CN(C[C@@H](CC[N+]12CCC(C3CCCCC3)(CC1)CC2)c1ccc(Cl)c(Cl)c1)C(=O)c1cc(C(F)(F)F)cc(C(F)(F)F)c1
inactive: [2]
active: [1] 61.1 µM | [3] 54.5 µM | [7] 54.9 µM | [5] 30.6 µM | [6] 24.5 µM

NCc1cccc(C2CCN(C(=O)c3ccc(C#Cc4ccccc4F)o3)CC2)c1
active: [1] 61.1 µM | [7] 19.5 µM | [5] 48.6 µM
inactive: [2] | [4]

O=C1CCC/C=C\CCCCCCCCCC1
not listed: [4] | [9] | [10]
inactive: all other assays above

O=[N+]([O-])c1ccc(O)c2ncccc12
inactive: [3] | [9] | [7] | [6]
active: [1] 10.6 µM | [2] 3.35 µM

CC(C)c1ccc2sc3ccccc3c(=O)c2c1
active: [2] 30.6 µM | [8] 9.69 µM
inactive: [1] | [3] | [7] | [5]

C[C@H]1O[C@@H](O[C@H]2CC[C@@]3(C)[C@H](CC[C@@H]4[C@@H]3C[C@@H](O)[C@]3(C)[C@@H](C5=CC(=O)OC5)CC[C@]43O)C2)C[C@H](O)[C@@H]1O[C@H]1C[C@H](O)[C@H](O[C@H]2C[C@H](O)[C@H](O[C@@H]3O[C@H](CO)[C@@H](O)[C@H](O)[C@H]3O)[C@@H](C)O2)[C@@H](C)O1
active: [7] 0.15 µM | [5] 0.075 µM | [6] 1.06 µM
inactive: [1] | [2] | [3]

CCCCCCCCCCCCCCCCC(C(=O)O)C(O)(CC(=O)O)C(=O)O (configuration not stated)
inactive: [1] | [2] | [3] | [4]
active: [5] 21.1 µM | [6] 29.8 µM

Cc1ccc(C(C)(C)c2ccc(C)cc2)cc1
inactive: [1] | [2] | [3] | [4]

CC[C@@H](C)[C@@H](N)C1=N[C@H](C(=O)N[C@@H](CC(C)C)C(=O)N[C@@H](CCC(=O)O)C(=O)N[C@@H](C(=O)N[C@@H]2CCCCNC(=O)[C@@H](CC(N)=O)NC(=O)[C@@H](CC(=O)O)NC(=O)[C@@H](Cc3cnc[nH]3)NC(=O)[C@@H](Cc3ccccc3)NC(=O)[C@@H]([C@H](C)CC)NC(=O)[C@@H](CCCN)NC2=O)[C@@H](C)CC)CS1 (X1-LE[d(aIle)][dK][dOrn][dI][dF][dH][dD][dN]; lactam 4-C)
inactive: [1] | [2] | [3] | [4]

c1ccc2cc3c4ccccc4c4ccccc4c3cc2c1
active: [2] 0.0973 µM | [8] 1.94 µM
inactive: [1] | [3] | [7] | [5]

CCCOC(=O)c1ccc(O)cc1
inactive and 23 µM (active): [2]
active: [8] 17.2 µM
not listed: [7] | [9]
inactive: all other assays above

N[C@@H](Cc1ccc(O)c(O)c1)C(=O)O
inactive: [1] | [2] | [3] | [4]

CC(C)Cc1ccc([C@H](C)C(=O)O)cc1
inactive: [1] | [2] | [4]

SC1CCCCC1
not listed: [8] | [9]
inactive: all other assays above

S=C1NC=NC2N=CNC12 (configuration not stated)
active: [2] 30.6 µM | [8] 4.86 µM | [5] 8.63 µM
inactive: [1] | [3] | [6]

COc1cc(/C=C/C(=O)CC(=O)/C=C/c2ccc(O)c(OC)c2)ccc1O
inactive and 27.5 µM (active): [3]
inactive: [1] | [2]
active: [7] 43.9 µM | [5] 54.8 µM

Cc1cc(F)ccc1-c1cc(N2CC[C@@H](O)[C@H]2CO)ncc1N(C)C(=O)C(C)(C)c1cc(C(F)(F)F)cc(C(F)(F)F)c1
inactive: [2]
active: [1] 42.6 µM | [3] 38 µM | [7] 43 µM | [5] 21.4 µM | [6] 19.2 µM

COc1cc([C@@H]2c3cc4c(cc3[C@@H](O[C@@H]3O[C@@H]5CO[C@@H](C)O[C@H]5[C@H](O)[C@H]3O)[C@H]3COC(=O)[C@H]23)OCO4)cc(OC)c1O
inactive: [1] | [2] | [3] | [7]

CCCCCCCCCC[N+](C)(CCCCCCCCCC)CCC[Si](OC)(OC)OC
active: [1] 61.1 µM | [7] 30.9 µM | [6] 13.8 µM
inactive: [2]

CCSCC
not listed: [3] | [9] | [10]
inactive: all other assays above

O=C1c2ccccc2C(=O)C1c1ccc(F)cc1
inactive: [1] | [3] | [4]

Cc1cc(C(=O)NCCc2ccc(S(=O)(=O)NC(=O)NN3CCCCCC3)cc2)no1
inactive: [1] | [3] | [4]

CN(Cc1ccccc1)Cc1ccccc1
inactive: [1] | [3] | [4]

COC(=O)C(CN)c1c[nH]c2ccc(OC)cc12 (configuration not stated)
inactive: [1] | [3] | [4]

CCCCCCCCCCCCN1CCCC1=O
active: [7] 54.9 µM | [5] 61.1 µM | [6] 21.9 µM
inactive: [1] | [3] | [4]

C[C@H](Cc1ccc(O)c(O)c1)[C@@H](C)Cc1ccc(O)c(O)c1
inactive: [1] | [3] | [4]

CC(C)(O/N=C(\C(=O)N[C@@H]1C(=O)N2C(C(=O)[O-])=C(C[n+]3ccccc3)CS[C@H]12)c1csc(N)n1)C(=O)O
inactive: [1] | [3] | [4]

c1ccc2occc2c1
active: [1] 68.6 µM
inactive: [4] | [6]

COc1cc2c(cc1OC)[C@@H](Cc1cc(OC)c(OC)c(OC)c1)[N+](C)(CCCOC(=O)CC/C=C/CCC(=O)OCCC[N+]1(C)CCc3cc(OC)c(OC)cc3[C@H]1Cc1cc(OC)c(OC)c(OC)c1)CC2 (some centres not stated)
inactive: [1] | [3]

C[C@@H]1C[C@H]2[C@@H]3C[C@H](F)C4=CC(=O)C=C[C@]4(C)[C@@]3(Cl)[C@@H](O)C[C@]2(C)[C@H]1C(=O)COC(=O)C(C)(C)C
inactive: [1] | [3] | [4]

CC(C)CCC[C@@H](C)[C@H]1CC[C@H]2[C@@H]3CC[C@@H]4C[C@H](O)CC[C@]4(C)[C@H]3CC[C@]12C
inactive: [1] | [3] | [4]

Oc1ccc(Cl)c2c1CCC2
inactive: [1] | [3] | [4]

Oc1ccc(Cl)cc1C1CCCC1
not listed: [2] | [5] | [8]
inactive: all other assays above

CCCCC/C=C\C=C\C(=O)OCC
active: [1] 56.8 µM
inactive: [3]

NC(=O)[C@@H]1C[C@]2(NC(=O)NC2=O)c2cc(F)ccc2O1
inactive: [1] | [3] | [4]

C[Se]CC[C@H](N)C(=O)O
inactive: [1] | [4]

CCc1cn([C@H]2C[C@H](O)[C@@H](CO)O2)c(=O)[nH]c1=O
inactive: [1] | [3] | [4]

NC(N)=NCCCCN=C(N)N
inactive: [1] | [3] | [4]

C[C@@H]1O[C@@H]1P(=O)(O)O
inactive: [1] | [3] | [4]

CC(C)(COP(=O)(O)OP(=O)(O)OC[C@H]1O[C@@H](n2cnc3c(N)ncnc32)[C@H](O)[C@@H]1OP(=O)(O)O)C(O)C(=O)NCCC(=O)NCCS (some centres not stated)
inactive: [1] | [3] | [4]

c1ccc2c(c1)OCC(CN1CCCCC1)O2 (configuration not stated)
inactive: [1] | [3] | [4]

CC(=O)[C@]1(O)Cc2c(O)c3c(c(O)c2[C@@H](O[C@H]2C[C@H](N)[C@H](O)[C@H](C)O2)C1)C(=O)c1ccccc1C3=O
inactive: [7]
active: [1] 13.3 µM | [3] 13.3 µM | [9] 4.22 µM

N=C(N)c1ccc(/C=C/c2ccc(C(=N)N)cc2O)cc1
inactive: [1] | [3] | [4]

O=C(O)COc1ccccc1/C=N/NC(=O)c1ccncc1
inactive: [1] | [3] | [4]

c1ccc(-n2cnnn2)cc1
inactive: [1] | [3] | [4]

O=C1[O][Bi][O]c2ccccc21
inactive: [1] | [3]

N[C@@H](Cc1cnc[nH]1)C(=O)O
inactive: [1] | [3] | [4]

C=CCc1cc(S(=O)(=O)c2ccc(O)c(CC=C)c2)ccc1O
inactive: [1] | [4] | [6]

Cc1cc(Br)ccc1NC(=O)CCl
active: [1] 13.7 µM | [3] 54.5 µM | [7] 7.76 µM | [5] 54.5 µM | [6] 12.3 µM

CC(C)[N+]1(C)[C@@H]2CC[C@H]1CC(OC(=O)C(CO)c1ccccc1)C2 (some centres not stated)
inactive: [1] | [3] | [4]

Nc1nc(/C(=C/CC(=O)O)C(=O)N[C@@H]2C(=O)N3C(C(=O)O)=CCS[C@H]23)cs1
inactive: [1] | [3] | [4]

C1CCc2nnnn2CC1
inactive: [1] | [3] | [4]

COc1cc2c(cc1O)CCN[C@]21CS[C@@H]2c3c(OC(C)=O)c(C)c4c(c3[C@H](COC1=O)N1[C@@H]2[C@H]2c3c(cc(C)c(OC)c3O)C[C@@H]([C@@H]1O)N2C)OCO4
active: [1] 24.3 µM | [3] 0.0168 µM

CCC(O)c1ccccc1 (configuration not stated)
inactive: [1] | [3] | [4]
